Source: the supplement of paper PMC9694430

Tests used:
Experiment in all cases: thermal shift delta Tm vs DMSO control; higher = stronger stabilization (binding)
Details in all cases: 12.5 µM; protein concentration 2 µM
LOC_OS02G45750-cb003 = test system: LOC_OS02G45750-cb003
Method in brief: (§1)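 Thermal shift values come from differential scanning fluorimetry on purified rice kinase domains made in E. coli, with melting temperatures obtained from Boltzmann fits. Samples of 19.5 μl held 2 μM kinase, 100 mM potassium phosphate pH 7.5, 150 mM NaCl, 10% glycerol, 5 × SYPRO Orange and compound in DMSO, and were heated from 25°C to 95°C at 0.05°C/s. Each shift is a triplicate mean relative to the DMSO-only protein sample.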

LOC_OS02G54510-cb004 = test system: LOC_OS02G54510-cb004
Method in brief: as §1

LOC_OS03G04050-cb001 = test system: LOC_OS03G04050-cb001
Method in brief: as §1

LOC_OS03G12390-cb001 = test system: LOC_OS03G12390-cb001
Method in brief: as §1

LOC_OS03G27990-cb004 = test system: LOC_OS03G27990-cb004
Method in brief: as §1

LOC_OS03G50450-cb001 = test system: LOC_OS03G50450-cb001
Method in brief: as §1

LOC_OS03G50810-cb003 = test system: LOC_OS03G50810-cb003
Method in brief: as §1

LOC_OS04G35114-cb001 = test system: LOC_OS04G35114-cb001
Method in brief: as §1

LOC_OS04G38480-cb003 = test system: T1, LOC_OS04G38480-cb003
T1 sequence (whole entry): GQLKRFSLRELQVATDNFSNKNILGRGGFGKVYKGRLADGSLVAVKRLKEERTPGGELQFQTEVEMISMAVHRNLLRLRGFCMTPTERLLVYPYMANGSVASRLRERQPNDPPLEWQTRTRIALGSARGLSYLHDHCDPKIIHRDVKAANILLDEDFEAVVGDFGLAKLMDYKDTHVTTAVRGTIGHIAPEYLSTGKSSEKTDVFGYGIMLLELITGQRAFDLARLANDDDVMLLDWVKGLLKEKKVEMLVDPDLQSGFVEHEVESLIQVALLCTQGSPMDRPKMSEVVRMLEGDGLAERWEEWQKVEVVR
Method in brief: as §1

LOC_OS04G41100-cb001 = test system: T2, LOC_OS04G41100-cb001
T2 sequence (whole entry): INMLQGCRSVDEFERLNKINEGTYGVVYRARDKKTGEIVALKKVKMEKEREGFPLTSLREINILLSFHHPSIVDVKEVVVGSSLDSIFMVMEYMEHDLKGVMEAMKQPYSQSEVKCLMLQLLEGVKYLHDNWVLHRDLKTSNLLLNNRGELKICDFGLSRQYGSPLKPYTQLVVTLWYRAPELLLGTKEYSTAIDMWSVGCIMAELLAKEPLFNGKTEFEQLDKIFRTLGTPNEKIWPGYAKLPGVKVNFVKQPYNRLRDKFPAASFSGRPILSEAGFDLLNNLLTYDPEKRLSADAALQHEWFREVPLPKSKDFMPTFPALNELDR
Method in brief: as §1
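Also: purified Escherichia coli-expressed rice kinase domain construct.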

| SMILES | thermal shift delta Tm (LOC_OS02G45750-cb003) | thermal shift delta Tm (LOC_OS02G54510-cb004) | thermal shift delta Tm (LOC_OS03G04050-cb001) | thermal shift delta Tm (LOC_OS03G12390-cb001) | thermal shift delta Tm (LOC_OS03G27990-cb004) | thermal shift delta Tm (LOC_OS03G50450-cb001) | thermal shift delta Tm (LOC_OS03G50810-cb003) | thermal shift delta Tm (LOC_OS04G35114-cb001) | thermal shift delta Tm (LOC_OS04G38480-cb003) | thermal shift delta Tm (LOC_OS04G41100-cb001) |
| --- | --- | --- | --- | --- | --- | --- | --- | --- | --- | --- |
| CCNc1nc(Nc2cc(F)c(C(=O)N3CCOCC3)cc2OC)ncc1C(F)(F)F | 1.06 °C | 0.23 °C | 0.41 °C | 0.25 °C | 0.28 °C | 0.95 °C | 0.82 °C | 1.17 °C | 1.15 °C | 0.43 °C |
| O=C(/C=C/c1ccc(O)c(O)c1)c1ccc(O)cc1O [Butein] | 2.94 °C | 0.39 °C | 1.9 °C | 3.8 °C | 1.75 °C | 2.26 °C | 2.72 °C | 3.66 °C | 3.43 °C | 2.09 °C |
| Cc1c(NC(=O)OC[C@@H]2COCCN2)cn2ncnc(Nc3ccc4c(cnn4Cc4cccc(F)c4)c3)c12 | 0.67 °C | 0.27 °C | 0.42 °C | 0.69 °C | 0.14 °C | 0.45 °C | 0.15 °C | 1.04 °C | 1.85 °C | 0.82 °C |
| O=C(O)[C@]1(Cc2cccc(Nc3nccs3)n2)CC[C@@H](Oc2cccc(Cl)c2F)CC1 | 1.57 °C | 4.63 °C | 0.19 °C | 7.89 °C | 0.23 °C | 1.68 °C | 2.52 °C | 9.74 °C | 4.53 °C | 0.24 °C |
| O=C(NOCCO)c1ccc2cncn2c1Nc1ccc(I)cc1F | 0.53 °C | 0.01 °C | 0.75 °C | -0.37 °C | 0.29 °C | -0.24 °C | 0.06 °C | -0.73 °C | -1.85 °C | 0.39 °C |
| CN(C)CCCn1cc(C2=C(c3c[nH]c4ccccc34)C(=O)NC2=O)c2ccccc21 | 0.99 °C | 0.36 °C | 0.65 °C | 0.12 °C | 0.5 °C | 1.02 °C | 0.83 °C | 1.37 °C | -0.32 °C | 0.65 °C |
| Oc1c2ccccc2c2c3c(cccc13)N=N2 | 8.26 °C | 0.51 °C | 0.73 °C | 5.6 °C | 3.39 °C | 2.66 °C | 2.79 °C | 6.42 °C | 2.04 °C | 1.69 °C |
| Cc1ccc(NC(=O)c2ccc(CN3CCN(C)CC3)cc2)cc1Nc1nccc(-c2cccnc2)n1 [Imatinib (STI571)] | 1.17 °C | 0.22 °C | 0.47 °C | -0.05 °C | 0.26 °C | 0.4 °C | 0.42 °C | 0.92 °C | 0.88 °C | 0.5 °C |
| CC(C)(O)CC(=O)NCCn1ccc2ncnc(Nc3ccc(Oc4cccc(C(F)(F)F)c4)c(Cl)c3)c21 | 0.62 °C | -0.25 °C | 0.51 °C | 1.74 °C | 0.47 °C | 0.94 °C | 1.03 °C | 0.12 °C | 1.78 °C | 0.52 °C |
| Cc1ccc([N+](=O)[O-])cc1S(=O)(=O)N(C)/N=C/c1cnc2ccc(Br)cn12 | 1.33 °C | 0.35 °C | 0.72 °C | 0.02 °C | 0.5 °C | 0.64 °C | 0.47 °C | 1.17 °C | 3.16 °C | 1.09 °C |
| CCN(CC)CCNC(=O)c1c(C)[nH]c(/C=C2\C(=O)Nc3ccc(F)cc32)c1C [Sunitinib] | 0 °C | 0.62 °C | 0.04 °C | 7.93 °C | 7.62 °C | 3.43 °C | 7.56 °C | 11 °C | 3.55 °C | 0.46 °C |
| N#Cc1ccc2ncnc(NCCc3ccccc3)c2c1 [Senexin A] | 1.15 °C | 0.03 °C | 0.34 °C | 1.84 °C | 0.37 °C | 0.68 °C | 0.83 °C | 1.3 °C | 1.69 °C | 0.25 °C |
| Cc1cc([C@@H](C)Nc2ccccc2C(=O)O)c2nc(N3CCOCC3)cc(=O)n2c1 | 0.61 °C | 0.49 °C | 0.29 °C | 0.3 °C | 0.29 °C | 0.63 °C | 0.56 °C | 0.73 °C | 0.55 °C | 0.37 °C |
| COc1ccc(CCNCc2ccc(OCc3ccc(Cl)nc3)c(OC)c2)cc1OC | -0.45 °C | 0 °C | 0 °C | -0.53 °C | 0.12 °C | -0.17 °C | 0.18 °C | 0.23 °C | 0.05 °C | 0.41 °C |
| CCn1c(N)c(C(=O)NC)c(=O)c2ccc(C#CC(C)(O)COC)nc21 (stereo not given) | 1.5 °C | -0.18 °C | 0.43 °C | 1.63 °C | 0.43 °C | 0.79 °C | 0.85 °C | 1.56 °C | 0.68 °C | 0.29 °C |
| CC(C)NC[C@@H](C(=O)N1CCN(c2ncnc3c2[C@H](C)C[C@H]3O)CC1)c1ccc(Cl)cc1 [Ipatasertib (GDC-0068)] | 0.72 °C | 0.15 °C | 0.65 °C | -0.37 °C | 0.47 °C | 1.15 °C | 0.45 °C | 0.7 °C | 1.01 °C | 0.07 °C |
| CC(C)NC(=O)COc1cccc(-c2nc(Nc3ccc4[nH]ncc4c3)c3ccccc3n2)c1 | 1.3 °C | 0.55 °C | 0.76 °C | -0.25 °C | 0.71 °C | 0.77 °C | 0.84 °C | 1.5 °C | 1.83 °C | 0.68 °C |
| CN1CCN(c2ccc(OC(F)(F)F)c(Nc3ncc4c(n3)-c3c(c(C(N)=O)nn3CCO)CC4)c2)CC1 | 0.67 °C | -0.01 °C | 0.33 °C | 1.65 °C | -0.02 °C | -0.04 °C | 0.54 °C | 1.58 °C | -0.15 °C | 0.74 °C |
| COc1cc(CCc2cc(NC(=O)c3ccc(N4CC(C)NC(C)C4)cc3)n[nH]2)cc(OC)c1 (stereo not given) | 7.06 °C | 0.23 °C | 0.27 °C | 1.22 °C | 1.11 °C | 0.29 °C | 4.8 °C | 5.76 °C | 0.62 °C | 1.99 °C |
| Cc1cc(C(=O)NOCCO)c(Nc2ccc(I)cc2F)n(C)c1=O | -0.39 °C | 0.03 °C | 0.19 °C | -0.3 °C | 0.02 °C | 1.11 °C | -0.06 °C | 0.41 °C | 0.64 °C | 0.58 °C |
